Source: PubChem (National Center for Advancing Translational Sciences (NCATS))
The list is not random: actives were taken first. Their share in the collection is about 8.1%.
SW480 rerep – A quantitative high throughput screen for small molecules that induce DNA re-replication in SW480 colon adenocarcinoma cells. SW480 DNA re-replication, Hoechst DNA content imaging, 48 h. Potency, µM (series often up to 46.1 µM), for the others: at the top dose re-replication activation, hits mostly activators. 340,000 tested, 1.8% active. AID 624297, 2012; note: % of control where 0% means no effect; nearly all actives have a fitted effect of over 55% in size
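Image-based DNA-content assay: after two days of treatment, nuclei were labelled with the DNA dye Hoechst and imaged, and hits were compounds raising the count of nuclei showing high fluorescence intensity.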
ELG1 DNA repair – qHTS screen for small molecules that inhibit ELG1-dependent DNA repair in human embryonic kidney (HEK293T) cells expressing luciferase-tagged ELG1 | HEK293T ELG1-luciferase reporter, luminescence, 16 h; DNA damage induced by 5-fluorouridine | Potency, µM (highest dose often 46.1 µM), for the others: top-dose activity change, negative = inhibition, usual class: inhibitors | 330,000 tested, 2.3% active; note: % is set by controls: 0 for no effect and ±100 for the full control effect; nearly all actives have a fitted effect of over 55% in size
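5-Fluorouridine DNA damage + compound/DMSO, 2,000 cells/well, 16 h, 37 °C/5% CO2. ONE-Glo, 30 min RT, luminescence. Readout = decrease in reporter signal.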
KB-V1 MDR tox – qHTS assay for MDR1-selective chemotherapeutics: Primary screen using the drug-selected MDR subline cells KB-V1 | Potency, µM (top dose mostly 46.1 µM), actives largely listed as cytotoxic | 400,000 tested, 3.4% active | KB-V1 MDR cells viability, CellTiter-Glo, 72 h; note: % is set by controls: 0 for no effect and ±100 for the full control effect; nearly all actives have a fitted effect of over 60% in size
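KB-V1, DMEM (no phenol red) + 10% FBS; cpd pin-transferred, titration series; 72 h, 37 degrees C; CellTiter-Glo, luminescence. Data normalized, curve-fit.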
KB-3-1 tox – qHTS assay for MDR1-selective chemotherapeutics: Primary screen using the parental adenocarcinoma cell KB-3-1. KB-3-1 viability, CellTiter-Glo ATP luminescence, 72 h. Potency, µM (series often up to 46.1 µM), actives largely listed as cytotoxic. 400,000 tested, 1.4% active. AID 1347075, 2019; note: % is set by controls: 0 for no effect and ±100 for the full control effect; nearly all actives have a fitted effect of over 60% in size
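Parental KB-3-1 viability, qHTS format: 72 h compound exposure, 37 °C; CellTiter-Glo; media-only wells and DMSO plates as controls; concentration-effect fits on corrected data.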
MCF10A rerep – A quantitative high throughput screen for small molecules that induce DNA re-replication in MCF 10a normal breast cells | Potency, µM (titrated, usually from 46.1 µM), for inactives: top-dose activity, positive = re-replication, most hits filed as activators | MCF 10A DNA re-replication, Hoechst nuclear intensity, 48 h | 350,000 tested, 2.9% active; note: % of control where 0% means no effect; nearly all actives have a fitted effect of over 50% in size
Active calls of the source: *; i = inactive; ? = inconclusive; nt = not tested or not shown; [ ] = dose if it differs, or a comment. Calls come from the whole dose curve; as a rule, active = well fitted curve in the direction sought with a large enough effect; inconclusive = small, poorly fitted or top-dose-only effect, or another doubt; inactive = no such curve, though single readings can be large; an effect the other way counts as inactive or inconclusive. Potency is the fitted concentration of half-maximal effect.

SMILES	SW480 rerep	ELG1 DNA repair	KB-V1 MDR tox	KB-3-1 tox	MCF10A rerep
COc1ccc(NC(=O)C(c2cc3ccccc3o2)n2c(=O)c(-c3cc4ccccc4[nH]3)nc3ccccc32)cc1 (stereo not given)	nt	nt	i	i	nt
COc1ccc(-n2c(=O)c3c4c(sc3n(CC(=O)NCc3ccco3)c2=O)CCC4)c(OC)c1	0%	1%	16µM*	i	11%
CCN(CC)CCOc1ccc(C(O)(Cc2ccc(Cl)cc2)c2ccc(C)cc2)cc1 (stereo not given)	?	nt	nt	nt	9.4µM*
COC(=O)[C@@]12C[C@@H](CC(=O)NCc3cccs3)C(=O)N(Cc3ccccc3)C1=CCC(C)(C)C2	nt	nt	?	i	nt
Cc1ccc(-n2c(C3CC3c3ccc(Cl)cc3)n[nH]c2=S)cc1 (stereo not given)	?	1%	21µM*	i	?
Cc1ccc(N(C)S(=O)(=O)c2cccc(C(=O)OCC(=O)c3c(N)n(C)c(=O)n(C)c3=O)c2)cc1	?	16µM*	?	i	24%
CCCCc1c(-c2cccc(F)c2)ncn1CCc1ccccc1OC	nt	nt	12µM*	?	nt
CCN(CC)CCN(Cc1cc2cc(C)ccc2[nH]c1=O)C(=O)Nc1ccccc1OC	-1%	-2%	i	i	-8%
CCC(=O)N1CCc2cc(Br)cc(S(=O)(=O)N3CCC(C(=O)Nc4cccc(C)c4)CC3)c21	nt	nt	i	i	nt
CCCCCCCCN1C(=O)[C@H](CC(=O)N2CCSCC2)C[C@@]2(C(=O)OCC)CCCC=C12	nt	nt	23µM*	?	nt
N#Cc1nc(N(c2ccccc2)c2ccccc2)nc(-n2cccc2)n1	nt	nt	i	i	nt
CCOc1ccc(NC(=O)CN2C(=O)CSc3ccc(S(=O)(=O)N4CCOCC4)cc32)cc1	-5%	-3%	?	i	-1%
COc1ccc(Cl)cc1NC(=S)N1CCN(c2ccccn2)CC1	9%	-11%	i	i	?
O=C(NNS(=O)(=O)c1ccccc1)c1cnn(-c2ccccc2)c1-n1cccc1	-2%	-8%	16µM*	i	5%
Cc1cccc(N=CC=C2OC(C)(C)C(C)(C)O2)c1	21µM*	?	i	i	?
O=Cc1ccc(/C=C2\C=Cc3ccccc32)cc1	nt	nt	i	?	nt
CCSc1nnc2c(n1)[nH]c1c(C)cccc12	10%	-7%	16µM*	?	-2%
Cc1ccc(-c2nnc(Sc3nc4ccccc4o3)c3ccccc23)cc1	?	?	i	i	8.2µM*
CC(=O)c1ccc[n+](CC(=O)c2ccc(F)cc2)c1	nt	nt	i	i	nt
Cc1cccc2sc(NC(=O)C3CCN(C(=O)c4ccco4)CC3)nc12	3%	13µM*	i	i	16%
Cc1[nH][nH]c(=O)c1C(c1ccc(-c2ccc(Cl)c(Cl)c2)o1)c1c(C)[nH][nH]c1=O	14%	-3%	i	i	2.9µM*
CCCn1c(=N)c(C(=O)NCc2cccnc2)cc2c(=O)n3ccccc3nc21	nt	nt	i	i	nt
O=C(NC1CCCCC1)C(c1ccc(O)cc1)N(CC1CCCO1)C(=O)C1COc2ccccc2O1 (stereo not given)	10%	-29%	21µM*	i	0%
CC(C)c1ccc2oc(=O)cc(CN3CCCCC3)c2c1	-12%	26%	i	i	?
CC(=O)c1c(C)nn(CC(O)COc2ccc3c(c2)CCC3)c1C (stereo not given)	7%	?	10µM*	i	-2%
CCc1ccc(-c2nc(CN3CCC(C(=O)N4CCN(c5ccccc5)CC4)CC3)c(C)o2)cc1	?	?	8.2µM*	i	?
COCCCNC(=O)C1CCN(c2cc(C)nc3c(-c4ccc(OC)c(OC)c4)c(C)nn23)CC1	nt	nt	i	i	nt
Cc1cc(C(=O)O/N=C(\N)c2ccc(C(C)(C)C)cc2)no1	-9%	?	i	i	4%
